According to the supplement of paper PMC7530171:
Structures can show the parent of a compound that is named as a salt. ± gives the standard deviation.

tested on: THP-1 macrophages infected with Mycobacterium tuberculosis H37Rv; experiment: intracellular M.tb growth inhibition relative to DMSO (0) and 4 uM bedaquiline (100); higher = stronger inhibition of intracellular bacterial growth; conditions: 10 µM; 4 days
Description: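 OICR kinase inhibitor library screened in duplicate at 10 uM against THP-1 macrophages (PMA-differentiated) infected with M. tuberculosis H37Rv-pTEC27 (tdTomato RFP), 4 days at 37 C. Rows with complete host cell loss (placeholder inhibition 0, cell loss 100) were removed.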

| SMILES | intracellular M.tb growth inhibition |
| --- | --- |
| Cc1ccc(F)c(NC(=O)Nc2ccc(-c3cccc4[nH]nc(N)c34)cc2)c1 | -14.6 ± 21% |
| COC(=O)c1ccc2c(c1)NC(=O)/C2=C(\Nc1ccc(N(C)C(=O)CN2CCN(C)CC2)cc1)c1ccccc1 | -144 ± 210% |
| Cc1nc(N)sc1-c1ccnc(Nc2ccc(N3CCOCC3)cc2)n1 | 13.1 ± 18% |
| N#C/C(=C\c1ccc(O)c(O)c1)C(=O)NCc1ccccc1 | 9.47 ± 28% |
| CC1=C(C(=O)Nc2cc3cn[nH]c3cc2F)C(c2ccc(C(F)(F)F)cc2)CC(=O)N1 (stereo not given) | -101 ± 100% |
| O=C(Nc1cccc(Cl)c1)Nc1ncc(CCNc2ncnc3ccsc23)s1 | -53.6 ± 76% |
| Nc1nccc(-c2ccc3noc(-c4ccc(Cl)cc4)c3c2)n1 [PIM 1 Inhibitor 2] | 20.6 ± 8.4% |
| CC(C)c1cc(/C=C(\C#N)C(=O)NCCCc2ccccc2)cc(C(C)C)c1O [Tyrphostin SU 1498] | 50.29 ± 0.083% |
| NC(=O)c1ccc(-c2nc(-c3ccccn3)c(-c3ccc4c(c3)OCO4)[nH]2)cc1 | 17.9 ± 36% |
| CC(=O)c1c(C)c2cnc(Nc3ccc(N4CCNCC4)cn3)nc2n(C2CCCC2)c1=O | -126 ± 210% |
| COc1cc2ncnc(Nc3ccc(O)cc3)c2cc1OC [Janex-1] | -138 ± 210% |
| O=c1c(O)c(-c2ccc(O)c(O)c2)oc2cc(O)cc(O)c12 [Quercetin] | -5.54 ± 46% |
| O=C1NC(=O)C(c2ccccc2[N+](=O)[O-])=C1Nc1ccc(O)c(Cl)c1 | -38.8 ± 82% |
| COc1ccc(CNC(=O)Nc2ncc([N+](=O)[O-])s2)cc1 | 20.1 ± 28% |
| C[C@@H](N)[C@H]1CC[C@H](C(=O)Nc2ccncc2)CC1 | -59.3 ± 110% |
| Cc1cc(C(=O)N2CCN(c3cccc(Cl)c3)CC2)n(-c2ccccc2)n1 | -17.5 ± 0.18% |
| Cc1cc(N2CCOCC2)cc2[nH]c(-c3c(NC[C@@H](O)c4cccc(Cl)c4)cc[nH]c3=O)nc12 | -36.6 ± 15% |
| C=CCn1c(=O)c2cnc(Nc3ccc(N4CCN(C)CC4)cc3)nc2n1-c1cccc(C(C)(C)O)n1 | -188 ± 280% |
| O=C(O)c1cc(N(Cc2ccccc2O)Cc2cc(O)ccc2O)ccc1O [Lavendustin A] | 10.4 ± 41% |
| CN(C)c1cc2c(Nc3ccc4c(cnn4Cc4ccccc4)c3)ncnc2cn1 | 43.5 ± 9.2% |

| SMILES | intracellular M.tb growth inhibition |
| --- | --- |
| CN1CCC(Nc2ncc3ncnc(Nc4ccc(F)c(Cl)c4)c3n2)CC1 [BIBX 1382 dihydrochloride] | 64.2 ± 13% |
| Cn1cc(/C=C2\C(=O)Nc3cccnc32)c2ccccc21 | -49.9 ± 14% |
| Fc1ccc(Cl)cc1-c1nc(Nc2ccncc2)c2nccnc2n1 | 36.5 ± 10% |
| O=C(O)c1ccc(-c2c[nH]c3ncc(-c4ccccc4)cc23)cc1C1CCCC1 | -23.5 ± 47% |
| Cc1cc(Nc2cc(N3CCN(C)CC3)nc(Sc3ccc(NC(=O)C4CC4)cc3)n2)n[nH]1 | -6.87 ± 4.6% |
| Nc1nccc(Oc2ccc(NC(=O)c3c[nH]cc(-c4ccc(F)cc4)c3=O)cc2F)c1Cl | 37 ± 33% |
| Cc1c[nH]c(/C=C2\C(=O)Nc3ccccc32)c1CCC(=O)O | 27.3 ± 23% |
| COc1nccc(-c2c(-c3ccc(F)cc3)ncn2C2CCC(O)CC2)n1 (stereo not given) | 1.01 ± 15% |
| Nc1[nH]nc2nc3ccccc3nc12 | 0.53 ± 68% |
| S=C(NCc1ccc2c(c1)OCO2)N1CCN(c2ncnc3c2oc2ccccc23)CC1 | -35.5 ± 71% |
| CCOc1cc(/C=C(\C#N)C(N)=O)cc(CSc2ccccc2)c1O | -116 ± 140% |
| COc1ccc(-c2ccc3c(N4CCOCC4)nc(N4C[C@@H](C)O[C@@H](C)C4)nc3n2)cc1CO | -282 ± 370% |
| Cc1cnc(-c2cnc(NCCNc3ccc(C#N)cn3)nc2-c2ccc(Cl)cc2Cl)[nH]1 | 7.29 ± 24% |
| CC(C)N(CCC(=O)c1ccc2ccccc2c1)Cc1ccccc1 | 22.8 ± 6.8% |
| COc1cc(OC)c(C=C2C(=O)Nc3ccccc32)c(OC)c1 | 4.9 ± 6.5% |
| CCN(CCO)CCCOc1ccc2c(Nc3cc(CC(=O)Nc4cccc(F)c4)[nH]n3)ncnc2c1 | -51.3 ± 83% |
| Cc1ccc(NC(=O)c2ccc(CN3CCN(C)CC3)cc2)cc1Nc1nc(-c2cccnc2)cs1 [Masitinib mesylate] | 95.5 ± 1.8% |
| CN1CCN(CCOc2cc(OC3CCOCC3)c3c(Nc4c(Cl)ccc5c4OCO5)ncnc3c2)CC1 | 44.4 ± 16% |
| N#CC(=C(/N)Sc1ccccc1N)/C(C#N)=C(/N)Sc1ccccc1N | 13.3 ± 58% |
| Cc1cc(Nc2nc(N[C@@H](C)c3ccc(F)cc3)c(C#N)cc2F)n[nH]1 | -124 ± 150% |
